Test results from ChEMBL document CHEMBL1157539, “Thousands of chemical starting points for antimalarial lead identification” (Nature, 2010).

Experiments:
Assay type in all cases: functional
Plasmodium falciparum [1] = experiment: GSK_TCMDC: Inhibition of Plasmodium falciparum 3D7 in whole red blood cells, using parasite LDH activity as an index of growth. Test compounds present at 2uM
Plasmodium falciparum [2] = experiment: GSK_TCMDC: Inhibition of Plasmodium falciparum Dd2 in whole red blood cells, using parasite LDH activity as an index of growth. Test compounds present at 2uM
HepG2 = experiment: GSK_TCMDC: Percent inhibition of human HepG2 cell line. Test compounds present at 10uM.

Row | Compound | Inhibition (Plasmodium falciparum [1]) | Inhibition (Plasmodium falciparum [2]) | Inhibition (HepG2)
1 | CC(C)CC1(C(=O)OC(C)(C)C)CC(C(=O)OC(C)(C)C)C(c2cccs2)N1C(=O)c1ccc(C(C)(C)C)cc1 (stereo not drawn) | 100% | 100% | 21%
2 | CC(=O)Nc1[nH]c(-c2ccccc2)nc1C(N)=O | 99% | 0% | 10%
3 | Cl.O=C(Nc1ccc(C(=O)Nc2cccc(C3=NCCN3)c2)cc1)Nc1ccc(C2=NCCN2)cc1 | 96% | 98% | 0%
4 | CCN1CCC(N(Cc2ccc(-c3ccc(C(F)(F)F)cc3)cc2)C(=O)CCCCn2c(CCc3cccc(F)c3F)nc(=O)c3ccccc32)CC1 | 90% | 77% | 54%
5 | N#Cc1cccc(C(=O)NC2CCN(c3ccnc(Nc4ccc(F)cc4)n3)C2)c1 (stereo not drawn) | 98% | 91% | 4%
6 | CCOC(=O)C(NC(=O)Cc1ccccc1)C(C)C (stereo not drawn) | 96% | 98% | 39%
7 | CC(C)C[C@@H](CNC[C@H](CC(C)C)NC(=O)OC(C)(C)C)NC(=O)OC(C)(C)C | 88% | 58% | 4%
8 | CCC(CC)C(CC(=O)NC(C)(C)CCc1ccccc1OC)Nc1ccc(C#N)c2ccccc12 (stereo not drawn) | 93% | 91% | 9%
9 | CN1CCC(C(=O)N(Cc2ccc(-c3ccc(CNCCc4ccccc4)cn3)cc2)C2CCN(Cc3ccccc3)CC2)CC1.O=C(O)C(F)(F)F | 100% | 99% | 24%
10 | CCc1cc2c(Sc3nc4ccccc4[nH]3)ncnc2s1 | 97% | 98% | 6%
11 | CCCCN1CCCN(Cc2cccc(NC(=O)c3ccc(-c4ccccc4)cc3)c2)CC1.O=C(O)C(F)(F)F | 92% | 8% | 19%
12 | COc1cccc(NC(=O)Nc2cc(-c3ccc4[nH]ncc4c3)cc3c2CNC3=O)c1 | 98% | 100% | 3%
13 | Br.Cc1ccc2ccccc2c1CCCON1C(=N)N=C(N)NC1(C)C | 95% | 97% | 65%
14 | O=[N+]([O-])c1ccc(N/C(=N\c2ccccc2Br)NC2CCCc3ccccc32)c(O)c1 (stereo not drawn) | 98% | 89% | 0%
15 | CC(C)c1cc(N)c2cc(NC(=O)COCC(=O)Nc3ccc4nc(C(C)C)cc(N)c4c3)ccc2n1 | 95% | 95% | 0%
16 | Cc1cccc(-c2nc(Nc3ccncc3)c3cc(N(C)C)ccc3n2)n1 | 98% | 63% | 5%

Row | Compound | Inhibition (Plasmodium falciparum [1]) | Inhibition (Plasmodium falciparum [2]) | Inhibition (HepG2)
17 | CC(C)Nc1cc(C(=O)N[C@@H](Cc2ccccc2)[C@H](O)CNC2CCCCC2)cc(N2CCCCS2(=O)=O)c1.O=CO | 98% | 98% | 9%
18 | CC(C)c1ccc(CN2CCCCC(NC(=O)c3cc(-c4cccc(F)c4)cs3)C2)cc1.O=C(O)C(F)(F)F (stereo not drawn) | 94% | 13% | 6%
19 | CN1CCN(c2cc3c(Nc4ccc5c(cnn5Cc5ccccc5)c4)ncnc3cn2)CC1 | 88% | 35% | 9%
20 | c1ccc(Oc2ccc(Nc3ccnc(Nc4ccc(CN5CCOCC5)cc4)n3)cc2)cc1 | 92% | 38% | 46%
21 | COc1ccccc1N1CCN(CCCCN(C(=O)Nc2cccc(Cl)c2)C(=O)Nc2cccc(Cl)c2)CC1.Cl | 100% | 65% | 4%
22 | COc1ccc(CC2(c3ccc(F)cc3)N=C(N)N(CCCc3ccc4c(c3)OCO4)C2=O)cc1.O=C(O)C(F)(F)F (stereo not drawn) | 98% | 97% | 60%
23 | CN1CCCC(CN2CCN(Cc3ccc(-c4ccc(-c5nc6cc(F)ccc6[nH]5)cc4)cc3)CC2)C1.O=C(O)C(F)(F)F (stereo not drawn) | 100% | 98% | 90%
24 | Clc1ccc(C=NN=c2cc[nH]c3ccccc23)cc1 | 100% | 97% | 5%
25 | Cc1ccc(NC(=O)Nc2ccc(Br)cc2)cc1OCCN(C)C | 84% | 15% | 13%
26 | COc1ccc(CCNCC(O)c2cccc(Br)c2)c(Cl)c1OC.Cl (stereo not drawn) | 87% | 70% | 18%
27 | O=C(O)C(F)(F)F.O=[N+]([O-])c1cccc(CNCC2CCN(CCc3ccccc3)CC2)c1 | 98% | 11% | 15%
28 | O=C(/C=C/c1ccc(Cl)c(Cl)c1)NCCCCCCN1CCCN(C(=O)Nc2cccc(C(F)(F)F)c2)CC1 | 95% | 0% | 25%
29 | CC(C)CCN1CCCN(Cc2ccc(C(=O)NCc3ccc(Cl)cc3)cc2)CC1.O=C(O)C(F)(F)F | 84% | 0% | 16%
30 | CN1CCN(Cc2ccc(-c3cc4c(Nc5ccc(OCc6cccc(F)c6)c(Cl)c5)ncnc4s3)[nH]2)CC1 | 100% | 99% | 23%
31 | CCCCCCNC(=O)C(N)CCCC(N)C(=O)NCCCCCC.Cc1ccc(S(=O)(=O)O)cc1 (stereo not drawn) | 99% | 0% | 0%
